# Pol eta inh – DNA polymerase eta (human) inhibition; recombinant Pol eta, fluorescent DNA replication assay; Potency, µM (titrated, usually from 114 µM), for the others: at the top dose activity change, negative = inhibition, most hits filed as inhibitors; 1.2% of 390,000 active; note: % is set by controls: 0 for no effect and ±100 for the full control effect
#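 Fluorescent replication assay: 50 nM final substrate added after a 15 min room-temperature compound preincubation with 10 nM enzyme. Signal taken at 0 min and again at 10 min.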
# TDP1 inh – inhibitors of human tyrosyl-DNA phosphodiesterase TDP1; Q9NUW8; AID 485290; 0.28% of 350,000 active; recombinant TDP1, AlphaScreen DNA substrate cleavage; Potency, µM (series often up to 130 µM), for the others: top-dose activity change, negative = inhibition, hits mostly inhibitors; note: % is set by controls: 0 for no effect and ±100 for the full control effect; nearly all actives have a fitted effect of over 40% in size
#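 Recombinant E. coli-expressed Tdp1 (1 nM) preincubated with compound 15 min at RT, then 5'-biotin/3'-phosphotyrosine-FITC DNA substrate (15 nM) added for 5 min. AlphaScreen beads (10 ug/ml) added, 10 min RT; tyrosine-FITC cleavage read as signal loss.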
# Pol iota inh – blocks human DNA polymerase iota activity; Potency, µM (top dose mostly 115 µM), inactives show at the highest dose activity, negative = inhibition, usual class: inhibitors; Pol iota fluorescent replication assay, 10 min; 1% of 390,000 active
#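 Fluorescent replication assay read twice, at 0 min and 10 min after adding 50 nM (final) substrate. Enzyme (10 nM) and compounds were first incubated 15 min at room temperature; enzyme-free buffer wells were negative controls.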
# Pol beta inh – DNA polymerase beta (human) inhibition; Pol beta primer extension/strand displacement, fluorescence kinetic; 1.3% of 340,000 active; Potency, µM (highest dose often 114 µM), inactives show at the highest dose activity change, negative = inhibition, most hits filed as inhibitors; P06746; note: % is set by controls: 0 for no effect and ±100 for the full control effect
#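 Values derive from four-parameter Hill fits of normalized kinetic data: reads at 0 and 10 min following addition of 50 nM substrate to 10 nM Pol beta preincubated 15 min with compound.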
# POLK inh – inhibitors of human DNA polymerase kappa. Potency, µM (top dose mostly 107 µM), for the others: at the top dose activity, negative = inhibition, actives largely listed as inhibitors. 0.53% of 400,000 active. purified Pol kappa, fluorescent DNA synthesis assay, 10 min; note: % is set by controls: 0 for no effect and ±100 for the full control effect
# Target sequence (Q9UBT6 whole entry, looked up): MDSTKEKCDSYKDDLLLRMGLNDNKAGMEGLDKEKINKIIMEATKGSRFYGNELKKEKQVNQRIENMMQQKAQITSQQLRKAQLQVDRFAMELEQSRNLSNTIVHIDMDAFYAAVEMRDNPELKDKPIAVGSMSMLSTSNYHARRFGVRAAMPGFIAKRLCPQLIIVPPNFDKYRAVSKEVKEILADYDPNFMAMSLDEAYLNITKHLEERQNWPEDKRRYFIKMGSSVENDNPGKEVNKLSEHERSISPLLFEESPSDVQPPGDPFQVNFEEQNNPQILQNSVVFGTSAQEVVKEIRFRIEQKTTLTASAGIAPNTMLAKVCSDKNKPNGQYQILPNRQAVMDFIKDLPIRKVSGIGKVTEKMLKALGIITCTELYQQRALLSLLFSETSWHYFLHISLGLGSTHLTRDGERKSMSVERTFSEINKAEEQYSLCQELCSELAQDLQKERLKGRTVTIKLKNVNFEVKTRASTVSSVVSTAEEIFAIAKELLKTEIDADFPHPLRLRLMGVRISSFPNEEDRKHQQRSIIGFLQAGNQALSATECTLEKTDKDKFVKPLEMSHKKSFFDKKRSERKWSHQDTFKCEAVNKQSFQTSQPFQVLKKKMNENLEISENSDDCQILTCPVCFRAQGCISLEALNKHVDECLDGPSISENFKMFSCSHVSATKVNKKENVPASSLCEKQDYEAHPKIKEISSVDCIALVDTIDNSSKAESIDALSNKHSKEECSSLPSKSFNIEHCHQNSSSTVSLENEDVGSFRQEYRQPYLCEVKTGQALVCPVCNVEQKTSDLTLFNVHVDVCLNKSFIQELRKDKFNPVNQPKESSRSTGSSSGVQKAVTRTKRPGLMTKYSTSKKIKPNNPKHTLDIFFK
#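 First, compounds were pin-transferred onto 10 nM Pol kappa. After 15 min at room temperature, substrate was added to 50 nM final. Fluorescence was then measured kinetically at 0 and 10 min.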
# FEN1 inhibitor – blocks human flap endonuclease 1. P39748. Potency, µM (doses to about 114 µM), for the others: at the highest dose activity change, negative = inhibition, actives largely listed as inhibitors. 0.35% of 390,000 active. Recombinant FEN1 flap cleavage, fluorescence, 15 min; note: % is set by controls: 0 for no effect and ±100 for the full control effect; nearly all actives have a fitted effect of over 65% in size
#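 In this screen, 50 nM flap DNA substrate was added to 10 nM FEN1 pretreated with compound for 15 min at room temperature; cleavage was followed with reads at 0 and 15 min, and Hill fitting gave concentration–response parameters.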
# Starred values were filed as active, the others as inactive; ? = inconclusive; . = no result shown; ! = not confirmed by another sample; [ ] = another dose, or the depositor's remark. An excerpt weighted towards active compounds, which were near 2.4% of everything screened. Calls come from the whole dose curve; as a rule, active = well fitted curve in the direction sought with a large enough effect; inconclusive = small, poorly fitted or top-dose-only effect, or another doubt; inactive = no such curve, though single readings can be large; an effect the other way counts as inactive or inconclusive. Potency is the fitted concentration of half-maximal effect.
SMILES,Pol eta inh,TDP1 inh,Pol iota inh,Pol beta inh,POLK inh,FEN1 inhibitor
N#C/C(=C(/O)COc1ccccc1)c1nc2ccccc2s1,-8%,5%,16%,45%,0%,2%
O=c1ncccn1[C@@H]1O[C@H](CO)[C@@H](O)[C@H]1O,.,8%,.,.,7%[60.1 µM],.
O=c1cc(/C=C/c2c(F)cccc2Cl)[nH]c2ccccc12,11µM*,3%,13%,27%,-10%,-9%
Cc1ccc(C=Nc2ccccc2C(N)=O)o1,-18%,4%,-2%,40%,4%,40%
Oc1ccc(Nc2nc3ccccc3nc2Nc2ccc(O)cc2)cc1,?,-2%,?,40µM*,-16%,?
O=C(O)c1cccc(Nc2c3ccccc3nc3ccccc23)c1,-16%,6%,36%,1%,-21%,-21%
COc1cccc(OC)c1-c1nn2c(-c3cc(-c4ccccc4)n[nH]3)nnc2s1,6.3µM*,-8%,28µM*,?,28µM*,28µM*
COc1cccc2c(Nc3ccccc3C)cc(C)nc12,-8%,5%,61%,3%,-3%,-13%
CS[C@@H]1SC[C@H]2C(=O)N(C)C(C(C)C)C(=O)OC[C@@H](NC(=O)c3cnc4ccccc4n3)C(=O)N[C@@H](C)C(=O)N(C)[C@H]1C(=O)N(C)C(C(C)C)C(=O)OC[C@@H](NC(=O)c1cnc3ccccc3n1)C(=O)N[C@@H](C)C(=O)N2C (stereo not given in full),.,9%,.,.,21µM*,.
COc1cc2ncc(-c3ccccc3)nc2cc1OC,.,6%,.,.,5%[19.4 µM],.
O=C(NC(=S)Nc1ccc(NC(=O)c2cccs2)cc1)c1cc2ccccc2o1,?,-4%,3%,13µM*,-15%,7%
CC(Cc1c[nH]c2ccccc12)C(=O)O (stereo not given),3%,-4%,10%,7.1µM*,?,14%
COc1cccc(-c2nc(SCC(=O)Nc3nc(-c4ccccc4)c(C)s3)[nH]c(=O)c2C#N)c1,79µM*,4%,?,?,-9%,0%
C/C=C\C=C/C(=O)Nc1cccc(C2=NOC3(C2)C[C@@H](C(N)=O)N(C(=O)c2ccc(Cl)cc2)C3)c1 (stereo not given in full),-9%,0%,4%,-10%,-2%,10%
Cn1c(=O)[nH]c(=O)c2c1nc1n(CCO)c(-c3ccccc3)cn21,-11%,-5%[12.3 µM],30%,2%,-2%,13%
C#CCN1C(=O)C(O)(CC(=O)/C=C/c2ccco2)c2ccccc21 (stereo not given),?,-2%,35µM*,?,?,0%
CCOCCCNc1nc(=S)[nH]c2cc(OC)c(OC)cc12,1%,2%,8%,0%,-5%,-9%
Oc1cc(O)c2c(c1)O[C@H](c1ccc(O)c(O)c1)[C@H](O)C2,-6%,-3%[21 µM],89µM*,3%,89µM*!,15%
CC(=O)Nc1cccc(C(=O)/C=C/c2ccc(N(C)C)cc2)c1,?,-13%,22µM*,50µM*,?,?
CCCCNc1nc(C#N)nc(Nc2ccccc2)n1,.,6%,.,.,.,.
COc1ccc(C2=CC3=C(Br)C(=O)C(C)(O)C(=O)C3=CO2)cc1 (stereo not given),?,-3%,?,40µM*,?,-29%
Cc1cccc(C)c1N1C(=O)[C@@H]2C(c3ccccc3Cl)=NO[C@@H]2C1=O,-4%,1%,20%,18%,-17%,10%
O=c1c(Cl)c(N/N=C/c2ccc(Cl)cc2)cnn1-c1ccccc1,?,-6%,28µM*,18µM*,?,?
COc1cc(NCCCCCCN)c2ncccc2c1OC,45µM*,.,11µM*,.,-10%,?
CCCCOc1ccc(Nc2cc(Cl)ccc2C(=O)O)cn1,-13%,.,75%,40µM*,-2%,-11%
SMILES,Pol eta inh,TDP1 inh,Pol iota inh,Pol beta inh,POLK inh,FEN1 inhibitor
Cc1ccc(NC(=O)NNC(=O)COc2ccc3ccccc3c2)cc1,-1%,-1%,?,79µM*,-19%,-5%
O=C(c1ccc(COc2ccc(F)cc2)o1)n1cc(Br)cn1,79µM*,.,?,22µM*,-34%,11%
CC(=O)c1ccc(NC(=O)Cn2ncc3c4ccccc4n(Cc4ccccc4)c3c2=O)cc1,-11%,0%,3%,4%,-6%,-12%
O=Cc1cccn1-c1cccc([N+](=O)[O-])c1,7%,9%,13%,?,-2%,-5%
O=C(COC(=O)c1cccnc1Cl)NCc1ccco1,?,40µM*,?,16µM*,-42%,0%
COc1ccccc1NC(=O)CSc1nc(O)cc(=O)n1-c1ccccc1OC,-5%,-2%,40µM*,?,-37%,-2%
CC(=O)OC[C@@H]1O[C@H](C/C=N\OCC[C@H]2C=C[C@H](OC(C)=O)[C@@H](COC(C)=O)O2)C=C[C@@H]1OC(C)=O,.,6%[21 µM],.,.,.,.
Cc1ccc(CNC(=O)C2CCCCN2S(=O)(=O)c2ccccc2)cc1 (stereo not given),-12%,5%,42%,55%,3%,-9%
Cc1ccc(-c2csc(/C(C#N)=C(\O)CCl)n2)cc1,45µM*,3%,?,?,-18%,51%
CC(C)(CCCCCCCCCCC(C)(C)CC(=O)O)CC(=O)O,.,17%,.,.,?,.
COC(=O)c1nc(NC(=O)c2ccc(Br)cc2)n[nH]1,-3%,3%,-3%,13%,-12%,1%
Cc1ccc(-c2nc(=Nc3ccccc3)sn2-c2ccccc2)cc1,.,2%,14%,.,-2%,14%
O=C(O)c1cc(-c2ccc(/C=N/N3C(=O)C4C5C=CC(CC5)C4C3=O)o2)ccc1Cl (stereo not given),50µM*,.,7%,-22%,-18%,1%
O=C1CCc2cc(S(=O)(=O)Nc3cccc(-c4ccccc4)c3)ccc2N1,.,2%,.,.,.,.
O=C(CCOc1ccccc1)N(Cc1cccnc1)c1nc2c(Cl)cccc2s1,-1%,-8%,?,24%,-10%[60.1 µM],-14%
CC1(C)OC(=O)C2(Cc3c(F)cccc3N3CCCC32)C(=O)O1 (stereo not given),.,.,?,.,-7%,3%
COc1c(OC2OC(C(=O)O)C(O)C(O)C2O)cc(O)c2c(=O)cc(-c3ccccc3)oc12 (stereo not given),-10%,.,-9%,19%,-33%,?
CN(CC(=O)Nc1ccc(N2CCOCC2)cc1)C(=O)CSc1ccc(Br)cc1,0%,89µM*,9%,1%,-15%,-1%
CC(C)c1ccc(NC(=O)c2cc(S(=O)(=O)NC3CCCCC3)ccc2F)cc1,-23%,-3%,?,1%,-13%[60.1 µM],0%
Cc1[nH]nc2c1C(c1ccc(-c3ccc(Cl)cc3)o1)C(C#N)=C(N)O2 (stereo not given),?,5%,0%,41%,-1%,-5%

# Screens: PubChem BioAssay, National Center for Advancing Translational Sciences (NCATS)
